Reference: PubChem BioAssay AID651956 (Broad Institute, 2012)
Potency and affinity values are given separately. Records with an inconclusive call do not appear. Entries that show only a call come without a potency. Activity calls are given as the source filed them.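 How the source made its calls: active means in every test run, a fitted half-maximal concentration for signal decrease at or below twice the highest tested concentration; inconclusive means runs disagree, flat 30 to 70% decrease, or poor fit; inactive means the rest.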

Assay: activation of miR-122 Renilla sensor silencing – cell-based, Huh7 psiCHECK-miR122, Renilla luciferase, cherry-picked, dose response (AID 651956)
Details: Huh7 psiCHECK-miR122 Renilla luciferase reporter, 48 h; series mostly up to 35 µM

SMILES | outcome
COc1ccc(NC(=O)COC(=O)CCCc2c[nH]c3ccccc23)cc1 | inactive
C/C=C/c1ccc([C@@H]2[C@@H](CN(C)C(=O)CC)N(C(=O)NC(C)C)[C@H]2CO)cc1 | inactive
CCNC(=O)C[C@H]1CC[C@H]2[C@@H](COc3ccc(NC(=O)c4ccccc4)cc3C(=O)N2C)O1 | inactive
CO[C@H]1CN(C)C(=O)c2cc(NC(=O)C3CC3)ccc2OC[C@H](C)N(CCc2ccccc2)C[C@H]1C | inactive
COCC(=O)N(C)C[C@@H]1[C@@H](c2ccccc2)[C@H](CO)N1C(=O)Cc1ccncc1 | inactive
CCCNC(=O)C[C@@H]1CC[C@@H]2[C@@H](COc3ccc(NS(=O)(=O)c4ccccc4C)cc3C(=O)N2C)O1 | inactive
COCC(=O)N(C[C@H]1N[C@@H](CO)[C@@H]1c1ccc(C2=CCCC2)cc1)C(C)C | inactive
COCC(=O)NC[C@@H]1[C@H](c2ccc(C3=CCCC3)cc2)[C@@H](CO)N1C(=O)C1CC1 | inactive
CNC[C@H]1Oc2cc(C#CC3CCCC3)ccc2S(=O)(=O)N([C@H](C)CO)C[C@H]1C | inactive
COc1cccc(C(=O)N2C[C@H]3[C@@H](c4ccccc42)[C@H](CO)N3C(C)=O)c1 | inactive
